TDP1 cell CPT: qHTS for Inhibitors of human tyrosyl-DNA phosphodiesterase 1 (TDP1): qHTS in cells in presence of CPT; chicken DT40 Tdp1-/-;hTDP1 cells + 20 nM CPT, ATP luminescence, 48 h; Potency, µM (titrated, usually from 46.2 µM), without a hit: top-dose activity change, negative = growth inhibition, actives largely listed as inhibitors; hit rate 12% among 420,000; AID 686979, 2013; further: potency means the concentration at half of the fitted maximal effect; nearly all actives have a fitted effect of over 55% in size
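Cell growth measured by CellTiter-Glo luminescence after a minimum 48 h, 37 C compound exposure with 20 nM CPT in Tdp1-knockout DT40 cells stably expressing hTDP1, seeded 400/well; qHTS titration format.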
IL1B secr inh: qHTS for Inhibitors of Inflammasome Signaling: IL-1-beta AlphaLISA Primary Screen | THP-1 LPS/ATP IL-1B secretion, AlphaLISA, 16 h; active compounds read low | activity change, % at 57.5 µM | hit rate 4.7% among 360,000 | AID 743279, 2014; in the data active means activity change below about -50%; inconclusive means mostly about -30% to -49%
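THP-1 cells pretreated 1 hr with compounds (up to 57.5 uM final), then stimulated with LPS (250 ng/mL final) plus ATP (1.25 mM final); secreted IL-1B measured by AlphaLISA after 16 hr, decreased signal indicating inhibition.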
Six1-Eya2 inh: qHTS Assay for Inhibitors of the Six1/Eya2 Interaction | AlphaScreen GST-Six1/His-Eya2 binding, biochemical; active compounds read low | activity change, % (concentration not given with the values) | hit rate 0.56% among 360,000; in the data active means activity change below about -65%; inconclusive means mostly about -30% to -63%
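Compounds are tested against tagged Six1 and Eya2 proteins bridged by glutathione donor and nickel acceptor beads; after a one-hour incubation at 37 °C without light, AlphaScreen emission is recorded.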
DT40 TDP1 no CPT: qHTS for Inhibitors of human tyrosyl-DNA phosphodiesterase 1 (TDP1): qHTS in cells in absence of CPT; Potency, µM (titrated, usually from 46.2 µM), for the others: at the highest dose activity change, negative = growth inhibition, actives largely listed as inhibitors; AID 686978, 2013; DT40 Tdp1-/- hTDP1 cells, no CPT, ATP luminescence, 48 h; hit rate 15% among 420,000; further: potency means the concentration at half of the fitted maximal effect; nearly all actives have a fitted effect of over 55% in size
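Growth kinetics read by CellTiter-Glo luminescence after ≥48 hr at 37 °C. Cells: DT40 Tdp1-/- stably carrying human TDP1, 400 per well, compound exposure in the absence of CPT (DMSO vehicle).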
TDP1 block: qHTS Assay for Inhibitors of Tyrosyl-DNA Phosphodiesterase (TDP1) | recombinant TDP1, AlphaScreen DNA substrate cleavage | Potency, µM (doses to about 130 µM), inactives show top-dose activity change, negative = inhibition, hits mostly inhibitors | hit rate 0.28% among 350,000 | AID 485290, 2010; further: potency means the concentration at half of the fitted maximal effect; nearly all actives have a fitted effect of over 40% in size
Target sequence (Q9NUW8 whole entry, looked up): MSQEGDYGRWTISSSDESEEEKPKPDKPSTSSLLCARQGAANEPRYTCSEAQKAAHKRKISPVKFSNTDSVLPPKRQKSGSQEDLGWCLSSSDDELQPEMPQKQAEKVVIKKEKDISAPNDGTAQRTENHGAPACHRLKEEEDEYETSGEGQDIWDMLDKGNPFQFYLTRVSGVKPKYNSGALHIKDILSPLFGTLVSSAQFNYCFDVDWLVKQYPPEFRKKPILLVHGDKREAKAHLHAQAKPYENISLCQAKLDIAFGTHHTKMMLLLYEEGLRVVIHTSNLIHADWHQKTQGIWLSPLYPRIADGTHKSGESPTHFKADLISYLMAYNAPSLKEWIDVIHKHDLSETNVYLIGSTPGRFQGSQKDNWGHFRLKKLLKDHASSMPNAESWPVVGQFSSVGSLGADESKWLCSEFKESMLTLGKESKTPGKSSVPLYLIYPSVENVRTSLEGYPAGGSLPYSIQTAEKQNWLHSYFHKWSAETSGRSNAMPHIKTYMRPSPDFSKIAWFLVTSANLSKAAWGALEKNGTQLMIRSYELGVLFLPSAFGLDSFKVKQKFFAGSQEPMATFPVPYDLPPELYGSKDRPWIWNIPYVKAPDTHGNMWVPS
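Recombinant E. coli-expressed Tdp1 (1 nM) preincubated with compound 15 min at RT, then 5'-biotin/3'-phosphotyrosine-FITC DNA substrate (15 nM) added for 5 min. AlphaScreen beads (10 ug/ml) added, 10 min RT; tyrosine-FITC cleavage read as signal loss.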
CtBP-E1A blk: qHTS Assay for Inhibitors of the CtBP/E1A Interaction; CtBP / adenovirus E1A interaction (AlphaScreen); AlphaScreen GST-E1A/His-CtBP binding, 1536-well; active compounds read low; activity change, % (concentration not given with the values); hit rate 0.49% among 340,000; AID 651724, 2012; in the data active means activity change below about -65%; inconclusive means mostly about -30% to -63%
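Steps: dispense buffer (Tris pH 8.0, NaCl 300 mM, TCEP 1 mM, BSA, Tween 20); add 5X protein mix (GST-E1A, His-CtBP, 125 nM each); pin 23 nL compound; 2 h at 37 °C, dark; add 5X beads (50 ug/mL); 1 h; read.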
Active calls of the source: *; [ ] = remark or other dose. Shown are actives, neighbours in structure and some others; about 18% of the full set was active somewhere. Unless noted, the call rests on the fitted dose curve; in most records, active means well fitted curve in the direction sought with a large enough effect; inconclusive means small, poorly fitted or top-dose-only effect, or another doubt; inactive means no such curve, though single readings can be large; an effect the other way counts as inactive or inconclusive. On the % scale 0 is the no-effect control and ±100 the full control effect.

For COc1ccc(NC(=O)C2C(c3ccccc3)C2(Cl)Cl)c(OC)c1 (stereo not drawn) the results were TDP1 cell CPT -29%, IL1B secr inh inconclusive, Six1-Eya2 inh -5, DT40 TDP1 no CPT inconclusive, TDP1 block 4% and CtBP-E1A blk -3.
`C#CCOCCOCCOCCNc1nc(N2CCN(C(=O)Cn3cc(CCO)nn3)CC2)nc(N2CCN(C(=O)Cn3cc(CC(C)O)nn3)CC2)n1` (stereo not drawn) gave TDP1 cell CPT -3%, IL1B secr inh -3, Six1-Eya2 inh -2, DT40 TDP1 no CPT -9% and CtBP-E1A blk 7.
`Cc1ccc(S(=O)(=O)c2nc(S(C)(=O)=O)sc2N(C)C)cc1` gave TDP1 cell CPT -9%, IL1B secr inh -11, Six1-Eya2 inh 8, DT40 TDP1 no CPT -9%, TDP1 block 0% and CtBP-E1A blk 7.
`Oc1ccc(-c2nnc(Nc3cccc(O)c3)c3ccccc23)cc1` gave TDP1 cell CPT -29%, IL1B secr inh 0, Six1-Eya2 inh -14, DT40 TDP1 no CPT -1%, TDP1 block 7% and CtBP-E1A blk -28.
`COC(=O)C(C)Sc1ncnc2c1c(-c1ccccc1)cn2-c1ccc(OC)cc1` (stereo not drawn) gave TDP1 cell CPT inconclusive, IL1B secr inh 40, Six1-Eya2 inh -8, DT40 TDP1 no CPT -3% and CtBP-E1A blk -12.
Cc1ccc(C)c(N2CCN(C(=O)CC3Sc4ccccc4NC3=O)CC2)c1 (stereo not drawn) was read as TDP1 cell CPT 18µM*, IL1B secr inh -28, Six1-Eya2 inh -10, DT40 TDP1 no CPT 16µM*, TDP1 block 3% and CtBP-E1A blk 1.
For Cc1ccc2cc(NC(=O)C3(C)CCN(C)C3)ccc2n1 (stereo not drawn) the results were TDP1 cell CPT -21%, IL1B secr inh 19, Six1-Eya2 inh 5, DT40 TDP1 no CPT 4% and CtBP-E1A blk 5.
For CCn1cc(C(=O)O)c(=O)c2cc(F)c(N3CCN(S(=O)(=O)c4ccc(NC(C)=O)cc4)CC3)cc21 the results were TDP1 cell CPT -27%, IL1B secr inh 0, Six1-Eya2 inh 2, DT40 TDP1 no CPT inconclusive and CtBP-E1A blk 3.
For Cc1nc(NC(C)C)c2oc3ccccc3c2n1 the results were TDP1 cell CPT inconclusive, IL1B secr inh inconclusive, Six1-Eya2 inh -6, DT40 TDP1 no CPT 13µM*, TDP1 block 7% and CtBP-E1A blk 0.
For O=C(NCc1cccc(Cl)c1)c1cccc(C(F)(F)F)c1 the results were TDP1 cell CPT inconclusive, IL1B secr inh -14, Six1-Eya2 inh 16, DT40 TDP1 no CPT -22%, TDP1 block 0% and CtBP-E1A blk 7.
`CCc1ccc(-c2cc(C(F)(F)F)n3nc(C(=O)Nc4c(C)nn(Cc5ccccc5C)c4C)cc3n2)s1` gave TDP1 cell CPT 18µM*, IL1B secr inh 19, Six1-Eya2 inh 7, DT40 TDP1 no CPT 16µM*, TDP1 block 4% and CtBP-E1A blk 0.
CCOCCCNC(=O)CCC(=O)NNc1nc2ccccc2c2nc(-c3ccccc3)nn12 was read as TDP1 cell CPT inconclusive, IL1B secr inh 30, Six1-Eya2 inh 1, DT40 TDP1 no CPT 12µM*, TDP1 block 8% and CtBP-E1A blk 2.
CC(C)(C)CC(C)(C)NC(=S)NC1CCN(Cc2ccccc2)CC1 was read as TDP1 cell CPT 5.2µM*, IL1B secr inh -104*, Six1-Eya2 inh -5, DT40 TDP1 no CPT 4.6µM*, TDP1 block -8% and CtBP-E1A blk 0.
Screening COc1cc(CC(=O)Nc2ccc(Cl)c(C(F)(F)F)c2)cc(OC)c1OC returned TDP1 cell CPT inconclusive, IL1B secr inh -3, Six1-Eya2 inh 6, DT40 TDP1 no CPT inconclusive, TDP1 block 2% and CtBP-E1A blk -1.
CN(C)CCCn1c2c(c(SCC(=O)Nc3ccc4c(c3)OCCO4)nc1=O)CCCC2 was read as TDP1 cell CPT -18%, IL1B secr inh -19, Six1-Eya2 inh 2, DT40 TDP1 no CPT inconclusive and CtBP-E1A blk 0.
N#Cc1ccc(NC(=O)COCc2cc(-c3ccc(F)cc3)on2)cc1 was read as TDP1 cell CPT inconclusive, DT40 TDP1 no CPT 21µM* and TDP1 block 0%.
`CCOc1ccc(Cl)cc1-c1cc(C(=O)NCc2ccccc2)[nH]n1` gave TDP1 cell CPT 12µM*, IL1B secr inh inconclusive, Six1-Eya2 inh -7, DT40 TDP1 no CPT inconclusive and CtBP-E1A blk 0.
For Cc1ccc(/C=C/c2nc3ccccc3c(=O)n2CCc2ccccc2)cc1 the results were TDP1 cell CPT inconclusive, IL1B secr inh -20, Six1-Eya2 inh 0, DT40 TDP1 no CPT 16µM*, TDP1 block -1% and CtBP-E1A blk -2.
For CN(C)c1ccc(/C=N/NC(=O)c2ccccc2)cc1 the results were TDP1 cell CPT inconclusive, IL1B secr inh -5, Six1-Eya2 inh 5, DT40 TDP1 no CPT inconclusive, TDP1 block 0% and CtBP-E1A blk 1.
Screening Cc1cc(C)cc(OCC(O)CN2CCN(Cc3ccc4c(c3)OCO4)CC2)c1 (stereo not drawn) returned TDP1 cell CPT 13µM*, IL1B secr inh -5, Six1-Eya2 inh -8, DT40 TDP1 no CPT 21µM*, TDP1 block 8% and CtBP-E1A blk -4.
Screening CC(=O)N(C)C returned TDP1 block 7%.
`CC(=O)Nc1ccc(N(CC(=O)NCC2CCCO2)C(=O)CCC(=O)Nc2cc(C)on2)cc1` (stereo not drawn) gave TDP1 cell CPT -7%, IL1B secr inh -7, Six1-Eya2 inh -1, DT40 TDP1 no CPT -19%, TDP1 block 4%[0.0935 µM] and CtBP-E1A blk -3.
Cc1ccc(S(=O)(=O)C(CNC(=O)C(=O)NCc2ccc(Cl)cc2)c2ccco2)cc1 (stereo not drawn) was read as TDP1 cell CPT -3%, DT40 TDP1 no CPT -14% and TDP1 block 3%.
`Nc1ccn([C@H]2CC[C@@H](CO)O2)c(=O)n1` gave TDP1 cell CPT 7.5µM*, IL1B secr inh 2, Six1-Eya2 inh -5, DT40 TDP1 no CPT 11µM*, TDP1 block 11% and CtBP-E1A blk -2.
`COc1ccc(N(CC(=O)NCCSCc2ccco2)S(=O)(=O)c2ccccc2)cc1Cl` gave TDP1 cell CPT 15µM*, IL1B secr inh -3, Six1-Eya2 inh -18, DT40 TDP1 no CPT 21µM*, TDP1 block 5% and CtBP-E1A blk -3.
For C[C@@H]1CCCCO[C@H](CN(C)C(=O)Nc2ccc3c(c2)OCO3)[C@H](C)CN([C@@H](C)CO)C(=O)c2cc(NS(=O)(=O)c3ccc(Cl)cc3)ccc2O1 the results were TDP1 cell CPT 16µM*, IL1B secr inh -11, Six1-Eya2 inh -2, DT40 TDP1 no CPT 16µM* and CtBP-E1A blk -13.
COc1ccc(CC(=O)NNC(=O)CCc2ccccc2)cc1OC was read as TDP1 cell CPT 2%, IL1B secr inh -2, Six1-Eya2 inh -1, DT40 TDP1 no CPT 12%, TDP1 block 3% and CtBP-E1A blk 4.
Screening COc1cccc(C(C)(O)c2nc(-c3ccccc3)cs2)c1 (stereo not drawn) returned TDP1 cell CPT 16µM*, IL1B secr inh 5, Six1-Eya2 inh 11, DT40 TDP1 no CPT 18µM* and CtBP-E1A blk 9.
